Screens deposited in PubChem BioAssay by National Center for Advancing Translational Sciences (NCATS).
KCNH2 3.1 block = blocks the human KCNH2 3.1 channel isoform; U2OS KCNH2 3.1, thallium flux FluxOr; stronger effect = lower value; activity change, % (tested at about 1.8 µM); 0.95% of 340,000 active;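 active = maximum activity change below -70%; inconclusive = maximum activity change from -70% to -50%; inactive = maximum activity change above -50%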;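 note: thallium influx rate constant from kinetic fluorescence after stimulation buffer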
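We transduce U2OS cells with the mutant 3.1 virus, culture them overnight, load FluxOr with Red40 quencher for 45 min, then add stimulation buffer and read kinetically for 2 min to derive a normalized rate constant.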
SW480 rereplic = DNA re-replication induction in SW480 cells | SW480 DNA re-replication, Hoechst DNA content imaging, 48 h | Potency, µM (top dose mostly 46.1 µM), hits mostly activators | 1.8% of 340,000 active | AID 624297; note: nearly all actives have a fitted effect of over 55% in size
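Image-based read-out: total Hoechst fluorescence of nuclei (405 nm excitation, 500-530 nm emission), with hits raising the fraction of high-intensity nuclei. SW480 colon cells incubated 48 hr with compounds at 37 C.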
hERG WT inh = KCNH2 (human, wildtype) channel inhibition; AID 720551; activity change, % at 1.84 µM; 0.37% of 340,000 active; Q12809; U2OS, BacMam KCNH2, thallium flux FluxOr; stronger effect = lower value;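 active = maximum activity change below -70%; inconclusive = maximum activity change between -70% and -50%; inactive = maximum activity change above -50%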
Target sequence (Q12809 whole entry, looked up): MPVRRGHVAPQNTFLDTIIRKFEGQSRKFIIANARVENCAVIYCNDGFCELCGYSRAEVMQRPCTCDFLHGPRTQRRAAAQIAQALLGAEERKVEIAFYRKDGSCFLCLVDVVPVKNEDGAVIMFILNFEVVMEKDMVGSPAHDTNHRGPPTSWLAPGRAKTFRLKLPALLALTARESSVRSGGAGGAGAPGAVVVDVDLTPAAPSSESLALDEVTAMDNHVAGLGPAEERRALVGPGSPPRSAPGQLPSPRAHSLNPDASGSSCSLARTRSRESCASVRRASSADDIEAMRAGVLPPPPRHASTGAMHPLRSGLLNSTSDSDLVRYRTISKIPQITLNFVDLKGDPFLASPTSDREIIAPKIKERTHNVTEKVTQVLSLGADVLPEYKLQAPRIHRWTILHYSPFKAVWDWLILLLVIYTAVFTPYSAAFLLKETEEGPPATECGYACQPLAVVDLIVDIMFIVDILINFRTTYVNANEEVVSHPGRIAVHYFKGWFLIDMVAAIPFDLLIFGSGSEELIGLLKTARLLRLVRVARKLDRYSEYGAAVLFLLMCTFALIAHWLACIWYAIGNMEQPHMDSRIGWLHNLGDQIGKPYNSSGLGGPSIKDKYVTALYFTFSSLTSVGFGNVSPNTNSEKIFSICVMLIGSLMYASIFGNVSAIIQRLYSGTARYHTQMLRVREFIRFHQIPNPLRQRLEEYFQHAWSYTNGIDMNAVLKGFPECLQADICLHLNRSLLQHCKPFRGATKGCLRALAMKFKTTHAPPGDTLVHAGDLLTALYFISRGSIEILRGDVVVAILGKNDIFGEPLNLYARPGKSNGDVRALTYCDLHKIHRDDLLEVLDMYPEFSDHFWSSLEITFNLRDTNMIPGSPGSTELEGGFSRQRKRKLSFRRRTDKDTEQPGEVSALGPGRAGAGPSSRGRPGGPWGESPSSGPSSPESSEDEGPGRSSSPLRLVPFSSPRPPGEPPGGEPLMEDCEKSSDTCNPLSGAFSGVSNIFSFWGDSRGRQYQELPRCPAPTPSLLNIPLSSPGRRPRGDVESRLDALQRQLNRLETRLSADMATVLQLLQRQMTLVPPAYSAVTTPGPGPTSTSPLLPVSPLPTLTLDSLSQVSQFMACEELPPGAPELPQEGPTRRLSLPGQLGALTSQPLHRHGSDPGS
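U2OS cells were transduced with wild-type KCNH2 virus (2.03 x 10^8 / mL) for 4 h at room temperature, then cultured overnight at 37 C. Thallium flux was read with FluxOr dye. Rate constants were normalized to DMSO controls.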
KB-3-1 tox = KB-3-1 parental cell cytotoxicity. KB-3-1 viability, CellTiter-Glo ATP luminescence, 72 h. Potency, µM (top dose mostly 46.1 µM), hits mostly cytotoxic. 1.4% of 400,000 active. AID 1347075; note: nearly all actives have a fitted effect of over 60% in size
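Cells are dispensed, compounds pinned in, plates held at 37 °C for 72 h, then CellTiter-Glo is added and luminescence read after 10 minutes. Cell line: parental KB-3-1 in phenol-red-free DMEM, 10% FBS.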
MCF10A rerep = inducers of DNA re-replication in MCF 10A breast cells. MCF 10A DNA re-replication, Hoechst nuclear intensity, 48 h. Potency, µM (highest dose often 46.1 µM), hits mostly activators. 2.9% of 350,000 active. AID 624296; note: nearly all actives have a fitted effect of over 50% in size
KB-V1 cytotox = KB-V1 MDR subline cytotoxicity | KB-V1 MDR cells viability, CellTiter-Glo, 72 h | Potency, µM (series often up to 46.1 µM), actives largely listed as cytotoxic | 3.4% of 400,000 active | AID 1347076; note: nearly all actives have a fitted effect of over 60% in size
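Cytotoxicity via CellTiter-Glo luminescence after 72 h compound exposure at 37 degrees C. Cells: drug-selected KB-V1 line, DMEM phenol-red free plus 10% FBS. Compounds tested at multiple concentrations; normalized data fitted to concentration-effect curves.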
Of the large screens only hits and unclear results are named; the others gave an inactive call. Hits are enriched below; roughly 7.6% of the tested compounds scored in any of these assays. Unless noted, calls come from the whole dose curve; as a rule, active = well fitted curve in the direction sought with a large enough effect; inconclusive = small, poorly fitted or top-dose-only effect, or another doubt; inactive = no such curve, though single readings can be large; an effect the other way counts as inactive or inconclusive.

CCN(CCCNC(=O)c1nn(-c2ccc(OC)cc2)c(=O)c2c1c1ccccc1n2C)c1ccccc1	none (no result: KCNH2 3.1 block, SW480 rereplic, hERG WT inh, MCF10A rerep)
CC1=NN(c2nc(-c3ccccc3)cs2)C(=O)C1	MCF10A rerep inconclusive
CN(Cc1c(C(=O)N/N=C/c2ccccc2O)nnn1-c1nonc1N)C1CCCCC1	KB-3-1 tox 18µM, KB-V1 cytotox inconclusive (no result: SW480 rereplic, MCF10A rerep)
Nc1nc(SCC(=O)NCc2ccco2)[nH]c(=O)c1-c1ccccc1	SW480 rereplic inconclusive
CN(C)C1=NC[C@H](Cc2ccccc2)N1CCCC1CCCCC1	KCNH2 3.1 block inconclusive
Cc1cc(-n2c(SCC(=O)NCCC3=CCCCC3)nc3n[nH]c(C)c3c2=N)ccc1Cl	MCF10A rerep 21µM
Cc1ccc2cc(C3C(C#N)=C(N)Oc4c3ccc3cccnc43)c(=O)[nH]c2c1 (stereo unspecified)	SW480 rereplic inconclusive, MCF10A rerep inconclusive
CCOC(=O)N1CCN(c2c(N3CCN(c4ccc(F)cc4)CC3)c(=O)c2=O)CC1	none
CCCN1CCC(=O)N([C@H](CSc2ccccc2)CC(C)C)CC1	KB-V1 cytotox inconclusive
COc1cc(OC)c(NC(=O)c2cc3ccccc3cc2O)cc1Cl	KB-3-1 tox inconclusive, MCF10A rerep 21µM, KB-V1 cytotox inconclusive
COc1cc(C(=O)Nc2nc(-c3cc(C)ccc3C)c(C)s2)ccc1OCC(=O)Nc1ccc(F)cc1	MCF10A rerep inconclusive, KB-V1 cytotox inconclusive
Cc1cc(C(=O)CSc2nnc(CCC(N)=O)n2C)c(C)n1C1CC1	none
O=C(Nc1ccc(F)cc1)Nc1ccc(N2CCCC2)c(S(=O)(=O)Nc2ccccc2Cl)c1	KCNH2 3.1 block -114, SW480 rereplic inconclusive, KB-3-1 tox 21µM, KB-V1 cytotox inconclusive
CN(C)c1ccc(/C=C/C(=O)c2ccccc2)cc1[N+](=O)[O-]	none
OC(c1ccccn1)(c1ccccn1)c1ccccn1	SW480 rereplic inconclusive, MCF10A rerep inconclusive, KB-V1 cytotox 10µM
Cc1ccc(/C=N\Nc2cn[nH]c(=O)c2Cl)cc1	KB-3-1 tox 7.1µM, KB-V1 cytotox inconclusive
Cc1ccc(C(=O)Nc2ccc(S(=O)(=O)N3CCCC3)cc2)cc1	KB-V1 cytotox inconclusive
CC(C)Sc1nc2sc3c(c2c2nnc(SCC(=O)NCc4ccco4)n12)CCCC3	MCF10A rerep inconclusive, KB-V1 cytotox 18.4µM
Cc1ccc(OCC(=O)Nc2ccc(F)cc2)c([N+](=O)[O-])n1	KB-V1 cytotox inconclusive
CCOc1ccc(-c2noc(CCCC(=O)NC3CCCC3)n2)cc1OC	KB-V1 cytotox 8.2µM
COc1ccccc1OC(C)C(=O)Nc1ccccc1C(=O)NCC1CCCO1 (stereo unspecified)	KB-V1 cytotox inconclusive
CN(C)S(=O)(=O)c1cccc(C(=O)NCCNC(=O)c2cccc(S(=O)(=O)N(C)C)c2)c1	none
COc1ccc(C(=O)/C=C/c2cn(CN3CCN(C)CC3)c3ccccc23)cc1	SW480 rereplic 21µM, KB-3-1 tox inconclusive, MCF10A rerep 8.2µM
Cc1ccc(C(=O)NCc2ccc(Cl)cc2)cc1S(=O)(=O)N1CCCCC1	KB-3-1 tox inconclusive, KB-V1 cytotox 18µM
Cc1ccccc1NS(=O)(=O)c1ccc(C(=O)NCC2(N3CCOCC3)CCCCC2)cc1	none
COC(=O)C1Cc2c([nH]c3ccccc23)CN1C(C)=O (stereo unspecified)	none
O=C(CCCOc1ccc(Cl)cc1Cl)Nc1cccnc1	KB-V1 cytotox 18µM
O=C(c1ccco1)N(CCC(c1ccccc1)c1ccco1)Cc1ccc(F)cc1 (stereo unspecified)	SW480 rereplic inconclusive, MCF10A rerep 10.3µM, KB-V1 cytotox 7.31µM
CC[n+]1ccc(/C=C/c2c[nH]c3ccccc23)cc1	SW480 rereplic inconclusive, KB-3-1 tox 1.8µM, MCF10A rerep inconclusive
O=C(CSc1nc2ccccc2n1Cc1ccccc1Cl)N/N=C/c1ccccc1C(=O)O	KB-V1 cytotox inconclusive
O=C(/C=C/c1cccnc1)c1ccc(NC(=O)c2cccc(Br)c2)cc1	KB-3-1 tox inconclusive, KB-V1 cytotox 7.94µM
Cc1ccc(NC(=Nc2ccc(Br)cc2)N2CCOCC2)cc1C	none
COC(=O)[C@@]12C[C@@H](CC(=O)NCc3cccc4ccccc34)C(=O)N(Cc3ccc4c(c3)OCO4)C1=CCC(C)(C)C2	KB-3-1 tox inconclusive, KB-V1 cytotox 23µM (no result: KCNH2 3.1 block, SW480 rereplic, hERG WT inh, MCF10A rerep)
